# Measurements reported in PubChem BioAssay AID1851 (National Center for Advancing Translational Sciences (NCATS), 2009).
# The campaign covered roughly 16,000 compounds. About 4,000 (25%) were called active. About 26% were inconclusive and are not listed. Calls follow the shape of the dose curve; as a rule, active = well fitted curve in the direction sought with a large enough effect; inconclusive = small, poorly fitted or top-dose-only effect, or effect the other way; inactive = no such curve, though single readings can be large or run the other way. Only a sample is shown.
# Molecular target: Cytochrome P450 2C9 (Homo sapiens) (UniProt P11712)
# Sequence (P11712 whole entry, looked up): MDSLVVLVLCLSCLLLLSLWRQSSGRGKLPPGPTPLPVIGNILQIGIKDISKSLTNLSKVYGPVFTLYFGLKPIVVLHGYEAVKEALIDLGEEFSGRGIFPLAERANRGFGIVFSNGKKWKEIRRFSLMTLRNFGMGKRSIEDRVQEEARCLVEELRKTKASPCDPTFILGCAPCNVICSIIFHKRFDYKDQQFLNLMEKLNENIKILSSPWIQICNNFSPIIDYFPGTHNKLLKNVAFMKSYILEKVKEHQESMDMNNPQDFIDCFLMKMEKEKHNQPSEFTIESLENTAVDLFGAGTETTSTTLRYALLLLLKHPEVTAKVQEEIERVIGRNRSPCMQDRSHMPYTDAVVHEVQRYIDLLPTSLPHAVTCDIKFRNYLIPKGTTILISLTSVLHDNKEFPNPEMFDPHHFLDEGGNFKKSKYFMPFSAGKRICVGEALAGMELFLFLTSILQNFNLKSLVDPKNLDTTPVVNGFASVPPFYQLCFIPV
# Experiment: Cytochrome panel assay with activity outcomes
# Settings: recombinant CYP, pro-luciferin dealkylation, luminescence, p450-cyp2c9; series mostly up to 57.1 µM
# % is scaled to controls: 0 for no effect and ±100 for the full control effect.
SMILES,"activity, negative = inhibition",AC50
CCn1ccnc1C[C@@H]1COc2ccccc2O1,,inactive
Cc1ccc(NC(=O)N(Cc2ccco2)C(C)c2ccco2)cc1C (centres undefined),,12.6 µM (active)
Cn1c(=O)n(C)c2cc(S(=O)(=O)O)ccc21,,inactive
N#Cc1ccc(CN2CCC3(CC2)CCN(C(=O)c2cc(C(F)(F)F)cc(C(F)(F)F)c2)CC3)cc1,,inactive
COc1ccc(-n2ccnc2SCC(=O)Nc2ccc(OC)cc2OC)cc1,,4.47 µM (active)
O=C(O)/C=C(/C(=O)O)[C@]12CCN3CC4=CCO[C@@H]5CC(=O)N[C@@H]1[C@H]5[C@H]4C[C@H]32,-2.53% [at 11.4 µM] (inactive),
Cc1ccc(C2=NN(S(C)(=O)=O)C(c3cccs3)C2)cc1 (centres undefined),,11.2 µM (active)
Cc1ncc([N+](=O)[O-])n1CC(=O)NCc1ccccc1,,inactive
O=[N+]([O-])c1ccc2c(N=Nc3ccc4ccccc4c3O)c(O)cc(S(=O)(=O)O)c2c1,,3.16 µM (active)
COc1cccc2c1C(=O)c1c(O)c3c(c(O)c1C2=O)C[C@](O)(C(=O)CO)C[C@H]3O[C@@H]1C[C@H](N)[C@H](O)[C@H](C)O1,-8.75% [at 25.6 µM] (inactive),
Cc1cc(N2CCOCC2)ccc1/C=C1\SC(=O)N(C(C)C)C1=O,,31.6 µM (active)
C[C@H](NCCC(c1ccccc1)c1ccccc1)c1ccccc1,,inactive
Cc1ccc(CNC(=O)Cn2cncn2)cc1,,inactive
CN(C)CC/C=C1\c2ccccc2COc2ccccc21,,inactive
CCOc1ccc(NC(=O)N2CCC(C(N)=O)(N3CCCCC3)CC2)cc1,,inactive
CCC(=O)[C@@]1(C)[C@H](C)C[C@@H]2[C@@H]3CCC4=CC(=O)C=C[C@@]4(C)[C@H]3[C@H](O)C[C@]21C,,inactive
N#CC(c1ccc(Cl)cc1)c1nc2ccccc2nc1C(F)(F)F (centres undefined),,1.41 µM (active)
O=C(c1ccncc1)N1CCC[C@@]2(CCN(c3ccccc3)C2)C1,,inactive
CCOC(=O)c1cc(C#N)c(Oc2ccccc2OC)nc1-c1ccccc1,,7.08 µM (active)
Cc1ccc(OCC(=O)N/N=C\c2c(C)n(C)c3ccccc23)c([N+](=O)[O-])c1,,inactive
c1ccc2[nH]c(NC3=NCCC3)nc2c1,,inactive
O=C(CSc1n[nH]c(-c2ccccc2O)n1)N1CCCc2ccccc21,,1.12 µM (active)
CC(=O)Nc1ccc(S(=O)(=O)NC2(C(F)(F)F)NC(=O)N(c3ccc(Cl)cc3)C2=O)cc1 (centres undefined),,10 µM (active)
CCOC(=O)c1oc2ccccc2c1NC(=O)c1ccc2c(c1)OCO2,,inactive
N=C(N)S[C@H]1c2ccccc2-c2cc([N+](=O)[O-])ccc21,-26% [at 11.4 µM] (inactive),
Cc1ccccc1N1C(=O)c2cc(S(N)(=O)=O)c(Cl)cc2N[C@H]1C,,inactive

SMILES,"activity, negative = inhibition",AC50
COCC(=O)N1CCC2(CCCN(c3ncccn3)C2)CC1,,inactive
COc1ccc(-n2c(=O)c(-c3ccc(F)cc3)nc3cnc(OC)nc32)cc1,,inactive
Cc1nc2ncnn2c(C)c1CCC(=O)Nc1ccc(S(=O)(=O)N2CCCCCC2)cc1,,3.16 µM (active)
N/C(=N\O)c1cn([C@@H]2O[C@@H](CO)[C@H](O)[C@@H]2O)c2ncnc(NO)c12,-5.39% [at 11.4 µM] (inactive),
COc1ccc(Oc2ncc3nc(C)c(=O)n(C)c3n2)cc1,,inactive
CCCN=C(N)NCCC[C@H](N)C(=O)O,,3.98 µM (active)
CC(=O)N1CCC[C@@]2(CCN(c3ncccn3)C2)C1,,inactive
Cc1sc2ccccc2[n+]1CCC(C)S(=O)(=O)[O-] (centres undefined),,inactive
COC(=O)c1c(-c2ccccc2)csc1NC(=O)CSc1ncnc2sc(C)c(C)c12,,1.26 µM (active)
CCOCC(=O)Nc1c(C(=O)Nc2ccccc2OC)oc2ccccc12,,inactive
c1csc(CNc2ncncc2-c2ccc3c(c2)OCO3)c1,,0.316 µM (active)
C/C(CCC(=O)OC[C@@H]1O[C@H](C#Cc2ccccc2)C=C[C@@H]1Oc1ccc(C)cc1)=N/OC[C@@H](O)[C@H]1O[C@H]2OC(C)(C)O[C@H]2[C@@H]1O,-25.1% [at 11.4 µM] (inactive),
Cc1nc2cnc(N(C)C)nc2n(CCC#N)c1=O,,inactive
c1ccc2c(CC3=NCCN3)cccc2c1,,inactive
COc1ccc2nc(SCC(=O)NN)cc(C)c2c1,,inactive
NC(=O)c1cc[n+](CC2=C(C(=O)O)N3C(=O)[C@@H](NC(=O)[C@H](c4ccccc4)S(=O)(=O)[O-])[C@@H]3SC2)cc1,,inactive
CCn1c(CC(C)C)n[nH]c1=S,,inactive
COCC(=O)N1CCC2(CCN(Cc3ccccc3OC)CC2)CC1,,inactive
COc1cc(NS(=O)(=O)c2ccc(N)cc2)ncn1,-4.22% [at 25.6 µM] (inactive),
CCC1(O)c2ccccc2-c2ncccc21 (centres undefined),,inactive
Cn1c(COc2nnc(-c3ccc(Cl)cc3)c3ccccc23)nc2ccccc21,,3.98 µM (active)
COc1ccc(NC(=O)c2cc3n(n2)C(C(F)(F)F)CC(c2ccc4c(c2)OCO4)N3)cc1OC (centres undefined),,inactive
CC1=C(C)/C(=N\OC(=O)/C=C/c2ccccc2)C=CC1=O,,inactive
Cc1cc(N2CCOCC2)nc(SCc2ccc(Cl)cc2Cl)n1,,7.94 µM (active)
CCCN1C[C@H](CSC)C[C@H]2c3cccc4[nH]cc(c34)C[C@@H]21,,inactive
N=C(N)SCCc1ccncc1,6.27% [at 11.4 µM] (inactive),

SMILES,"activity, negative = inhibition",AC50
COCCn1c(=O)c(-c2cccs2)nc2cnc(N3CCNCC3)nc21,,2 µM (active)
CCN1C(=O)[C@H]2[C@H]3[C@H](O)[C@H](O)C/C(=N/O[C@@H]4O[C@@H](COC(C)=O)[C@@H](OC(C)=O)[C@@H](OC(C)=O)[C@H]4OC(C)=O)[C@H]3CC[C@@H]2C1=O,23.1% [at 11.4 µM] (inactive),
CC(C)(C)NS(=O)(=O)c1ccc(NC(=O)c2cc(-c3ccccc3)nc3ccccc23)cc1,,6.31 µM (active)
Cc1nn2c(C)nc3sc4c(c3c2nc1=O)CC(C)(C)OC4,,inactive
CN1CCN(c2ncc3nc(-c4ccccc4)c(=O)n(Cc4cccs4)c3n2)CC1,,inactive
COc1ccc(S(=O)(=O)n2ccc(-c3cnc(-c4ccccc4)s3)n2)cc1,,1.78 µM (active)
Cc1nc2nc[nH]n2c(=O)c1NC(=O)CC12CC3CC(CC(C3)C1)C2,,inactive
NC(=O)c1cc[n+](CC2=C(C(=O)[O-])N3C(=O)[C@@H](NC(=O)Cc4cccs4)[C@@H]3SC2)cc1,,inactive
COc1ccc(Oc2nc3ccccc3nc2C(F)(F)F)cc1,,7.94 µM (active)
CC(C)n1nnnc1-c1cc(Cl)cc(Cl)c1,,inactive
COC(=O)c1cc(-c2ccccc2)sc1NC(=O)CN1C(=O)c2ccccc2C1=O,,2.82 µM (active)
CO[C@@H]1COC(=O)CCC[C@@H](C)[C@H](OC)COC(=O)CCC[C@H]1C,-7% [at 11.4 µM] (inactive),
C=CCn1c(SCc2ccc(C(=O)Nc3ccccc3)cc2)nnc1-c1ccccc1,,3.98 µM (active)
O=c1[nH]c2cc([N+](=O)[O-])c([N+](=O)[O-])cc2[nH]c1=O,,inactive
COc1cccc(/C=N/NC(=O)C(=O)NCc2cccnc2)c1,,22.4 µM (active)
COc1ccc(CNc2ncncc2-c2ccc(N(C)C)cc2)c(OC)c1,-16.8% [at 2.29 µM] (inactive),
COc1cccc(Cn2c(=O)c(CCc3ccccc3)nc3cnc(N4CCN(C)CC4)nc32)c1,,25.1 µM (active)
CCN(CC(=O)Nc1ccc([N+](=O)[O-])cc1OC)c1ccccc1,,2.82 µM (active)
COc1ccccc1-c1nccc(NCc2ccccc2)n1,4.32% [at 2.29 µM] (inactive),
COc1ccc(NS(=O)(=O)c2ccc(I)cc2)cc1N1CCN(C)CC1,,inactive
CCOC(=O)NCN1C(=O)C2C3C=CC(C3)C2C1=O (centres undefined),,inactive
CC(C)(C)C(=O)[C@H]1[C@H](c2ccccc2)[C@@]2(N=C(c3ccccc3)OC2=O)C2c3ccccc3C=NN21 (some centres undefined),,15.8 µM (active)
CCN(CC)CCOC(=O)C1(c2ccc([N+](=O)[O-])cc2)CCCC1,,inactive
COc1ccc(/C(C)=N/NC(=O)c2ccc(N(C)C)cc2)cc1,,inactive
CCCCNC(=O)C1CC(=O)N(CCC(C)C)C1 (centres undefined),,inactive
CCCCN(C)S(=O)(=O)c1ccc(C(=O)Nc2nnc(CSC)o2)cc1,,0.794 µM (active)

SMILES,"activity, negative = inhibition",AC50
CN(Cc1ccco1)c1ccnc(-c2cccc(NS(C)(=O)=O)c2)n1,-11.7% [at 2.29 µM] (inactive),
CCCC[P+](CCCC)(CCCC)Cc1ccc(NC(=O)[C@@H](Cc2ccc3ccccc3c2)NC(=NC2CCCCC2)NC2CCCCC2)cc1,,inactive
C[C@@H]1CCN=C(N)S1,,inactive
N[C@H](CCC(=O)NCS(=O)(=O)O)C(=O)O,,inactive
CCNc1ncc2nc(CCc3ccccc3)c(=O)n(Cc3ccc(F)cc3)c2n1,,inactive
COc1cccc(-c2ccc3ncnc(NCc4cnc(C)cn4)c3c2)c1,-22.3% [at 2.29 µM] (inactive),
O=c1c(-c2ccc(Cl)cc2)nc2cnc(N3CCNCC3)nc2n1Cc1ccc(F)cc1,,25.1 µM (active)
O=C(NNS(=O)(=O)c1cc(Cl)cc(Cl)c1)c1sccc1-n1cccc1,,0.126 µM (active)
C=CCOC(=O)/C(=C\c1cccc2ccccc12)NC(=O)c1ccccc1,,1.41 µM (active)
CCOC(=O)CC(Nc1nc(N2CCOCC2)nc(N2CCOCC2)n1)c1ccccc1Cl (centres undefined),,4.47 µM (active)
COC(=O)c1ccccc1NC(=O)CSc1nnc(C(CO)NC(=O)c2ccccc2Cl)n1C (centres undefined),,inactive
Cc1nn(S(=O)(=O)c2cccs2)c(C)c1Sc1ccc([N+](=O)[O-])cc1,,4.47 µM (active)
COc1ccccc1-c1nc(N(C)C)c2ccccc2n1,-2.29% [at 2.29 µM] (inactive),
Cc1cc2c(s1)CCCCC(=O)N2,,inactive
N#CCCn1c(=O)c(CCc2ccccc2)nc2cnc(Nc3ccccc3)nc21,,inactive
O=C(CNC(=O)c1ccco1)OC(C(=O)c1ccccc1)c1ccccc1 (centres undefined),,25.1 µM (active)
CCNc1ncc2nc(C)c(=O)n(C3CC3)c2n1,,inactive
COc1ccc2[nH]cc(CCNc3ncncc3-c3ccc(C(=O)N(C)C)cc3)c2c1,,0.398 µM (active)
CCOc1cc(/C=C2/NC(=O)N(CC(=O)Nc3cccc(C)c3)C2=O)ccc1OC,,inactive
O=c1c(-c2cccc(F)c2)nc2cncnc2n1C1CC1,,inactive
CCOc1ccc(/C(O)=C2/C(=O)C(=O)N(CCOCCO)C2c2cccnc2)cc1 (centres undefined),,inactive
C[n+]1ccccc1/C=N\O,2.77% [at 25.6 µM] (inactive),
COCCNc1nc(-c2ccc(N(C)C)cc2)nc2ccccc12,8.62% [at 2.29 µM] (inactive),
Cc1ccc(S(=O)(=O)Nc2nc3ccccc3nc2N2CCc3ccccc3C2)cc1,,0.251 µM (active)
OC[C@@H]1O[C@H](O)[C@@H](Cl)[C@H](O)[C@@H]1O,,inactive
N=c1n(-c2ccccc2)c(O)cc(=O)n1-c1ccccc1,,inactive
